NS1 inh = inhibitors of influenza NS1 protein function. Potency, µM (top dose mostly 46.1 µM). 270,000 tested, 0.4% active. AID 2326; calls by dose curve; further: actives are rising curves; nearly all actives have a fitted effect of over 50% in size
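Recovery from NS1-induced slow growth read by OD600 in budding yeast switched to galactose assay medium (pH 6.0, -URA) at 1:100 dilution. Compound 23 nl per well; the matching strain lacking NS1 serves as control.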
Pf growth 96h = P. falciparum growth inhibition at 96 hours | P. falciparum luciferase reporter growth, 96 h | Potency, µM (titrated, usually from 28.7 µM), hits mostly inhibitors | 320,000 tested, 6.9% active
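Two-generation exposure (96 h) targets delayed-death phenotype. Reporter parasites carrying integrated firefly luciferase, in red cells at 2% hematocrit and 0.05% parasitemia final, kept at 37 C, 5% CO2; luminescence loss indicates inhibition.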
SARS PLP yeast = blocks SARS-CoV papain-like protease in a yeast assay; S. cerevisiae expressing SARS-CoV PLpro, growth rescue; Potency, µM (top dose mostly 32.9 µM), most hits filed as activators; 330,000 tested, 0.19% active; AID 485353; calls by dose curve; further: nearly all actives have a fitted effect of over 55% in size
HCV inh = blocks hepatitis C virus; Huh7.5.1 HCVcc-Cre infection, luciferase reporter, 44 h; Potency, µM (doses to about 41.8 µM), most hits filed as inhibitors; 340,000 tested, 3.4% active; AID 651820
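Luciferase read-out (15 sec integration) after a 15 min room-temperature substrate step quantifies HCVcc-Cre infection. Cells, 1,000 per well, had compound added 4 h post-plating, then virus at ~0.5 moi, and were cultured 44 h.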
AMA1 RON2 block = inhibitors of Plasmodium falciparum AMA1-RON2 interaction | AlphaScreen AMA1-biotinylated RON2 peptide binding | 360,000 tested, 0.2% active | Potency, µM (highest dose often 58.2 µM), actives largely listed as inhibitors; further: nearly all actives have a fitted effect of over 45% in size
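AMA1 (3D7) with his tag at 25 nM final met compounds first, then biotinylated RON2 peptide at 25 nM; detection used donor plus acceptor beads, 10 µg/mL apiece, read by AlphaScreen after 30 min at room temperature.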
Pf growth 48h = P. falciparum growth inhibition at 48 hours (one generation). P. falciparum luciferase growth in erythrocytes, 48 h. Potency, µM (doses to about 28.7 µM), hits mostly inhibitors. 310,000 tested, 5.9% active. AID 504832
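Cell-based growth assay: transgenic P. falciparum expressing firefly luciferase, cultured in red cells within RPMI 1640 containing 0.5% w/v Albumax, 24 mM bicarbonate and gentamycin. A drop in luciferase activity indicates inhibition.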
Each line names hits and unclear results; the compound was inactive in the other large screens. The list is not random: actives were taken first. Their share in the collection is about 12%. Unless noted, the call rests on the fitted dose curve; in most records, active means well fitted curve in the direction sought with a large enough effect; inconclusive means small, poorly fitted or top-dose-only effect, or another doubt; inactive means no such curve, though single readings can be large; an effect the other way counts as inactive or inconclusive.

CCN(c1ccccc1)S(=O)(=O)c1ccc(NC(=O)c2ccco2)cc1	Pf growth 48h 10.4µM
O=C(O)c1ccc(C(=O)O)c(C(=O)Nc2ccc3c(c2)Cc2ccccc2-3)c1	none (no result: Pf growth 96h, SARS PLP yeast, HCV inh, AMA1 RON2 block, Pf growth 48h)
CN(Cc1cccs1)C(=O)CSc1nc(N)cc(N)n1	none (no result: NS1 inh)
O=C(NC1CCS(=O)(=O)C1)N1CCCCC1 (stereo not given)	Pf growth 96h 4.1µM (no result: Pf growth 48h)
CC(C)(C)c1ccc(S(=O)(=O)N2CCN(CC(=O)N3CC(=O)Nc4ccccc43)CC2)cc1	Pf growth 96h inconclusive, Pf growth 48h 12µM (no result: NS1 inh)
Oc1ccc(C2=CSC3=NCCN23)cc1O	Pf growth 48h 9.3µM
S=c1[nH]c(-c2ccccc2)cn1/N=C/c1cccs1	Pf growth 96h 11.7µM, Pf growth 48h inconclusive
C/C(=N\NC(=O)C1CC1c1ccccc1)c1cccc([N+](=O)[O-])c1 (stereo not given)	Pf growth 96h 8.3µM
CCCN(CC(=O)Nc1ccccc1OC)C(=O)CCC(=O)c1ccc(OCC)cc1	Pf growth 96h inconclusive, HCV inh inconclusive, Pf growth 48h inconclusive (no result: NS1 inh)
CCCCn1c(SCC(=O)NCc2ccccc2)nc2ccc(N3CCOCC3)cc2c1=O	Pf growth 48h 12µM
CCN(CC)CCCN(Cc1cc2cc3c(cc2[nH]c1=O)OCO3)C(=S)Nc1ccc(OC)cc1	Pf growth 48h inconclusive
Cc1cc(C)c2c(n1)nn1c(N3CCN(c4ccccn4)CC3)cc(C)nc21	Pf growth 96h 3.3µM (no result: AMA1 RON2 block)
Cc1ccnc(N2C(=O)OC(C)(C)C2(C)O)c1 (stereo not given)	Pf growth 96h 8.3µM
O=C(N/N=C/c1ccco1)c1cc(-c2ccccc2)n[nH]1	Pf growth 48h inconclusive
Cc1ccc(CN2CCSc3ccc(C(=O)NCc4cccnc4)cc32)cc1	HCV inh 25µM, Pf growth 48h inconclusive (no result: NS1 inh)
CCOc1ccc(NC(=O)C(CC)NC(=O)c2ccccc2CO)cc1 (stereo not given)	none (no result: Pf growth 96h, Pf growth 48h)
CC(NC(=O)Nc1nnc(C(F)(F)F)s1)(C(F)(F)F)C(F)(F)F	HCV inh 2.82µM, Pf growth 48h 3.29µM
Cc1cc(N2CCCCCC2)n2nc(C)c(-c3ccccc3)c2n1	Pf growth 96h inconclusive, HCV inh inconclusive
CC(=O)Nc1cccc(-c2csc(Nc3ccc(Cl)cn3)n2)c1	HCV inh 11µM
O=C(NCc1cc([N+](=O)[O-])ccc1O)c1cccnc1Sc1ccccc1Cl	Pf growth 96h inconclusive, SARS PLP yeast inconclusive, Pf growth 48h inconclusive
CCCCN(C)C(=O)c1cccc(OC2CCN(CC(C)(C)C)CC2)c1	Pf growth 96h 13µM, Pf growth 48h inconclusive
O=C(Nc1cccc2ccccc12)c1cn(-c2ccccc2)nc1-c1cccs1	HCV inh inconclusive
COc1ccccc1NS(=O)(=O)c1cc(NC(=O)c2ccccc2C)ccc1N1CCOCC1	none (no result: NS1 inh, Pf growth 96h, SARS PLP yeast, Pf growth 48h)
O=C1Nc2ccccc2OCc2c1cccc2[N+](=O)[O-]	Pf growth 48h inconclusive (no result: NS1 inh)
Cc1c(C(=O)Nc2ccc(Oc3ccccc3)cc2)sc2nc3n(c(=O)c12)CCC3	Pf growth 96h 16.5µM, HCV inh 6.31µM, Pf growth 48h 11.7µM
COc1ccccc1-c1cn(S(=O)(=O)c2ccc(F)cc2)nc1N	HCV inh 10µM, Pf growth 48h inconclusive (no result: Pf growth 96h)
CCOC(=O)N1CCN(C/C(C)=C/c2ccccc2)CC1	none
Cc1ccc(-n2c(C)cc(C(=O)COc3c(CO)cc(F)cc3CO)c2C)cc1C	Pf growth 96h 9.3µM, HCV inh inconclusive, Pf growth 48h inconclusive
COc1ccc(NC(=O)c2c(-c3ccccc3Cl)noc2C)c(OC)c1	Pf growth 48h 2.6µM
COc1cc(C(=O)NCCNC(=O)C2CCCNC2=O)cc(OC)c1OC (stereo not given)	none
O=C(CCc1ccccc1)Nc1ccccc1	Pf growth 96h inconclusive
CCOC(=O)N1CCC(N2Cc3cccc(C(=O)Nc4ccc(N(CC)CC)cc4C)c3C2=O)CC1	Pf growth 96h 0.74µM, Pf growth 48h inconclusive
Cc1ccccc1S(=O)(=O)Oc1ccc2ccc(O)cc2c1	HCV inh 22.4µM
COC(=O)C(NC(=O)c1cccnc1Cl)C(C)C (stereo not given)	none
COC(=O)/C(C#N)=C(/Nc1ccc(F)c(Cl)c1)C(F)(F)F	none
CCOC(=O)CSc1nc2ccccc2c(=O)n1CC1CCCO1 (stereo not given)	Pf growth 96h inconclusive, HCV inh 8.91µM
Cc1ccc(N(CC(=O)NCc2ccc(Cl)cc2)S(C)(=O)=O)cc1	Pf growth 48h inconclusive
COc1ccc(CN(C)C(=O)Cn2cc(C)c(=O)[nH]c2=O)cc1OC	none (no result: NS1 inh, Pf growth 96h, SARS PLP yeast, Pf growth 48h)
COc1ccc(Br)cc1/C=N/NC(=O)CN1CCN(Cc2ccccc2)CC1	HCV inh inconclusive
O=C(CNC(=O)c1ccc(Br)o1)NCc1ccccc1Cl	Pf growth 96h inconclusive
CCCCOc1ccc(C(=O)NCC(=O)N2CC(C)CC(C)C2)cc1 (stereo not given)	Pf growth 96h inconclusive, Pf growth 48h inconclusive (no result: NS1 inh)
O=c1[nH]c(=S)[nH]c2c1CN(Cc1ccc(F)cc1)CC2	none
Cc1ccc(S(=O)(=O)c2c(C)cc(C)[nH]c2=O)cc1	none
N#CC12CCCCC1CC1CCCCC1(C#N)N2CCO (stereo not given)	none
COc1cccc(-c2nn(C)c3sc(C(=O)NCc4ccc(C)o4)cc23)c1	Pf growth 96h inconclusive, HCV inh 2.82µM, Pf growth 48h inconclusive
Cc1c(NC(=O)COc2ccc(C(C)C)cc2)c(=O)n(-c2ccccc2)n1C	Pf growth 96h 13µM
Cc1cc(C(=O)Nc2c(C)n(C)n(-c3ccccc3)c2=O)on1	Pf growth 96h 4.7µM (no result: Pf growth 48h)
Oc1ccccc1-c1cc(-c2ccccc2Cl)[nH]n1	none (no result: Pf growth 96h, SARS PLP yeast)
Cn1nccc1C(=O)N1CCN(S(=O)(=O)c2ccc(Br)s2)CC1	none
Cn1nc(-c2ccc(C(=O)Nc3cccnc3)cc2)c2ccccc2c1=O	Pf growth 96h inconclusive, SARS PLP yeast inconclusive, Pf growth 48h 6.57µM
CC(=O)c1ccc(Nc2nc(C(N)COCc3ccccc3)cs2)cc1 (stereo not given)	none (no result: NS1 inh, Pf growth 96h, SARS PLP yeast, HCV inh, Pf growth 48h)
COc1cc(C2CC(=O)c3cnc(NC(=O)c4ccco4)nc3C2)cc(OC)c1OC (stereo not given)	HCV inh inconclusive
